Experimental findings from PubChem BioAssay (NCI) are described below.

Some test systems named below: NCI-H23 lung; NCI-H226 lung; NCI-H322M lung; HOP-62 NSCLC; NCI-H460 lung; NCI-H522 lung; A549/ATCC NSCLC; 786-0 renal; COLO 205 colon; DU-145 prostate.
What all share (assay): NCI-60 one-dose screen, 48 h (100 = growth as untreated, 0 = no growth, -100 = all killed)
Details in all cases: 10 µM unless noted

Compounds without any hit were thinned out: in the full panel of roughly 83,000, 20% have a hit.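 Note: values are percent growth. 100 is the growth of untreated cells, values between 100 and 0 indicate rising inhibition; between -100 and 0 indicates cell death.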 Values without a mark were called inactive. Calls of active or inactive are those of the source. Rule for the calls: active = growth percent below 10; inactive = the rest.

As to `ClC1=C(Cl)C(Cl)=C(Cl)C1=C/C=C/c1ccccc1`, the growth with NCI-H23 lung is -45.9% (active); in the test with NCI-H226 lung, -70.5% (active); with NCI-H322M lung, -27.8% (active); with HOP-62 NSCLC, -68.2% (active); with NCI-H460 lung, 0.0738% (active); with NCI-H522 lung, -52.4% (active). In addition, the growth is -58% (active) in the test with A549/ATCC NSCLC, -71.3% (active) in the test on 786-0 renal, -90.6% (active) in the test with COLO 205 colon and -46.5% (active) in the test on DU-145 prostate.

On to `O=C(Nc1ncc([N+](=O)[O-])s1)c1cccc([N+](=O)[O-])c1`, for which the growth is 9.05% (active) in the test on NCI-H23 lung; 29.3% in the test with NCI-H226 lung; 35.9% in the test on NCI-H322M lung; 25.3% in the test on HOP-62 NSCLC; 43.4% in the test with NCI-H460 lung; 8.27% (active) in the test on NCI-H522 lung. The growth is 81.8% in the test with A549/ATCC NSCLC, 18% in the test on 786-0 renal, 77% in the test with COLO 205 colon and 84.6% in the test with DU-145 prostate.

On to `CCCCCCCCCCCCCCCCN=C(CC(=O)O)C(=O)O`, for which the growth is 103% in the test on NCI-H23 lung; 99.4% in the test on NCI-H226 lung; 91.7% in the test on NCI-H322M lung; 106% in the test on HOP-62 NSCLC; 82.7% in the test on NCI-H460 lung; 87.5% in the test on NCI-H522 lung. Besides, the growth is 96.1% in the test on A549/ATCC NSCLC, 95.4% in the test on 786-0 renal, 97.9% with COLO 205 colon and 78.8% in the test on DU-145 prostate.

On to `COc1ccc(/C=N\Nc2ccc([N+](=O)[O-])cn2)cc1OC`, for which the growth in the test on NCI-H23 lung was 88.4%; in the test on NCI-H226 lung it was 34.7%; with NCI-H322M lung, 10.8%; with HOP-62 NSCLC, 25.4%; with NCI-H460 lung, 1.43% (active); in the test on NCI-H522 lung, 47.9%. The growth was 30.3% in the test with A549/ATCC NSCLC, 10.2% in the test on 786-0 renal, 67.5% in the test on COLO 205 colon and 73.7% with DU-145 prostate.

For the molecule `CO[C@H]1CC(O[C@@H]2/C(C)=C/C[C@@H]3C[C@@H](C[C@]4(CC[C@H](C)[C@@H](C5CCCCC5)O4)O3)OC(=O)[C@@H]3C=C(C)/C(=N/O)[C@H]4OC/C(=C\C=C\[C@@H]2C)[C@]43O)O[C@@H](C)C1O` (stereo not given in full), the growth with NCI-H23 lung was -76.2% (active); in the test on NCI-H226 lung, -84.2% (active); in the test with NCI-H322M lung, -78% (active); in the test on HOP-62 NSCLC, -88.8% (active); in the test with NCI-H460 lung, -82.3% (active); with NCI-H522 lung, -73.4% (active). For the same molecule, the growth is -82.9% (active) in the test on A549/ATCC NSCLC, -91.1% (active) in the test with 786-0 renal, -79.4% (active) in the test on COLO 205 colon and -96.1% (active) with DU-145 prostate.

On to `Clc1ccc(-c2nc(-c3cccs3)no2)c(Cl)c1`, for which the growth with NCI-H23 lung was 92.6%; in the test on NCI-H226 lung, 88.7%; in the test with NCI-H322M lung, 120%; in the test with HOP-62 NSCLC it was 84.9%; in the test with NCI-H460 lung it was 92.1%; in the test with NCI-H522 lung, 91.4%. Also, the growth was 91.4% in the test on A549/ATCC NSCLC, 97.4% in the test with 786-0 renal, 106% in the test with COLO 205 colon and 99.3% in the test on DU-145 prostate.

Regarding `O=C(/C=C/c1cccnc1)/C=C/c1cccnc1`, the growth with NCI-H23 lung was -5.04% (active); with NCI-H226 lung, 2.94% (active); with NCI-H322M lung, 122%; in the test with HOP-62 NSCLC, 98.9%; with NCI-H460 lung it was 18.5%; in the test on NCI-H522 lung, -91.2% (active). For the same molecule, the growth in the test with A549/ATCC NSCLC was 6.27% (active); in the test with 786-0 renal, 5.1% (active); in the test on COLO 205 colon it was -84.8% (active); in the test on DU-145 prostate, -29.6% (active).

For the molecule `CCCCCCCCSc1ncnc2c1ncn2CO`, the growth in the test on NCI-H23 lung was 50.8%; in the test on NCI-H226 lung, 58.5%; with NCI-H322M lung it was 140%; in the test on HOP-62 NSCLC, 82.7%; with NCI-H460 lung it was 86.6%; with NCI-H522 lung, 66.4%. Moreover, the growth was 102% in the test on A549/ATCC NSCLC, 85.5% in the test with 786-0 renal, 104% in the test with COLO 205 colon and 90.9% with DU-145 prostate.

Take `O=C(Nc1cccc2ccccc12)c1cc2c(cc1Br)OCO2`: the growth in the test with NCI-H23 lung was 88.6%; in the test with NCI-H226 lung it was 81%; in the test with NCI-H322M lung, 97.8%; in the test with HOP-62 NSCLC, 125%; in the test with NCI-H460 lung, 92.9%; in the test on NCI-H522 lung, 103%. Further, the growth in the test with A549/ATCC NSCLC is 113%; with 786-0 renal, 158%; with COLO 205 colon it was 76.2%; in the test on DU-145 prostate, 103%.

Consider `COc1cc([C@@H]2c3cc4c(cc3C(O[C@@H]3O[C@@H]5CO[C@@H](c6cccs6)OC5[C@H](O)[C@H]3O)C3COC(=O)[C@@H]32)OCO4)cc(OC)c1O` (stereo not given in full), for which the growth with NCI-H23 lung was -32.5% (active); in the test with NCI-H226 lung, -53.9% (active); in the test with NCI-H322M lung, 7.81% (active); with HOP-62 NSCLC it was -39.8% (active); with NCI-H460 lung it was -36.7% (active); with NCI-H522 lung it was -53.7% (active). Moreover, the growth in the test on A549/ATCC NSCLC is -48.3% (active); in the test with 786-0 renal it was -40.6% (active); in the test with COLO 205 colon, -23.8% (active); in the test with DU-145 prostate, -33.4% (active).

On to `C/C(=C\CCc1ccsc1)CC/C=C(\C)CCCN1CCN(CCO)CC1`, for which the growth is 62.2% in the test with NCI-H23 lung; 67.7% in the test on NCI-H226 lung; 71.8% with NCI-H322M lung; 69.1% with HOP-62 NSCLC; 14.6% with NCI-H460 lung; 71.5% in the test with NCI-H522 lung. Further, the growth was 44.8% in the test on A549/ATCC NSCLC, 32.8% in the test with 786-0 renal, -9.2% (active) in the test with COLO 205 colon and 76.4% in the test on DU-145 prostate.

For `Clc1nc(Cl)c2ncn(-c3ccccc3)c2n1`, the growth in the test on NCI-H23 lung was 99.9%; in the test on NCI-H226 lung, 93.4%; in the test on NCI-H322M lung, 76.8%; with HOP-62 NSCLC it was 99.4%; in the test with NCI-H460 lung, 89.2%; in the test with NCI-H522 lung, -68.9% (active). For the same molecule, the growth in the test on A549/ATCC NSCLC is 95.3%; in the test with 786-0 renal, 88.5%; in the test on COLO 205 colon, 80.9%; with DU-145 prostate, 36.7%.

Consider `O=C(CCc1nnc(Cn2ccnc2)o1)c1nc2ccccc2[nH]1`, for which the growth in the test with NCI-H23 lung is 102%; in the test on NCI-H226 lung, 115%; with NCI-H322M lung it was 92.9%; with HOP-62 NSCLC it was 102%; with NCI-H460 lung, 116%; in the test with NCI-H522 lung, 98.4%. Also, the growth is 103% with A549/ATCC NSCLC, 105% with 786-0 renal, 119% in the test on COLO 205 colon and 108% in the test with DU-145 prostate.

As to `O=C(/C(=N/O)S(=O)(=O)c1ccccc1)c1cccs1`, the growth with NCI-H23 lung is 94.2%; in the test on NCI-H226 lung, 102%; in the test on NCI-H322M lung, 111%; in the test on HOP-62 NSCLC, 94.4%; in the test with NCI-H460 lung, 102%; with NCI-H522 lung, 143%. Further, the growth was 106% with A549/ATCC NSCLC, 99.8% in the test on 786-0 renal, 104% in the test with COLO 205 colon and 115% in the test with DU-145 prostate.
